Only some compounds are listed: those with a hit (about 6.2% of all), similar ones and a draw of the others.
RORg inh: qHTS for inhibitors of ROR gamma transcriptional activity | 310,000 tested, 5.4% active | Potency, µM (doses to about 53.6 µM), for inactives: at the top dose activity change, negative = inhibition, most hits filed as inhibitors | Drosophila S2 Gal4-RORgamma UAS-luciferase reporter, 20 h; also: nearly all actives have a fitted effect of over 60% in size
Target sequence (P51450 whole entry, looked up, the tested form may be a part): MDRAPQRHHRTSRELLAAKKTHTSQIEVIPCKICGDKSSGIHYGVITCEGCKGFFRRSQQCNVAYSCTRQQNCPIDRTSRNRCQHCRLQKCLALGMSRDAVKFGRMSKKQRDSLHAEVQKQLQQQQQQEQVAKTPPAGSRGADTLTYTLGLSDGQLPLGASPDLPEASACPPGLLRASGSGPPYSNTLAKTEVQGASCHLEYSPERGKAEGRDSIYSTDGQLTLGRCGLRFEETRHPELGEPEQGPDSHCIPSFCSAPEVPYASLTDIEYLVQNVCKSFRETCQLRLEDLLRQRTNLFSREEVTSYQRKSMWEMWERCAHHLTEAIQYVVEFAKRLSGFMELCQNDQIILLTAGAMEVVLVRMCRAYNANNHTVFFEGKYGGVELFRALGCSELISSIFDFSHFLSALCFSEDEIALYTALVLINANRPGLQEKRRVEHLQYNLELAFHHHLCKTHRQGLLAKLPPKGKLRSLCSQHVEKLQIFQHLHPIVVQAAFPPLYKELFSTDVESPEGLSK
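In this cell-based reporter format, copper sulfate (700 uM final) drives Gal4–ROR gamma fusion expression from a metallothionein promoter in Drosophila Schneider cells; compounds preincubated 1 hr, reporter read after 20 hr at ambient temperature.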
VP16 counter: VP16 counterscreen qHTS for inhibitors of ROR gamma transcriptional activity; 310,000 tested, 3.5% active; Potency, µM (doses to about 53.6 µM), for the others: at the highest dose activity, negative = inhibition, actives largely listed as inhibitors; AID 2546, 2010; Drosophila S2 Gal4-VP16 UAS-luciferase, luminescence, 20 h;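 also: Gal4-VP16 expression switched on by copper sulfate through the metallothionein promoter; nearly all actives have a fitted effect of over 50% in size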
Luc counter: Counterscreen for Luciferase (Kinase-Glo TM) Inhibition; Kinase-Glo luciferase, ATP luminescence, 8 min; 200,000 tested, 0.28% active; AID 1379, 2008; Potency, µM (doses to about 38.3 µM), inactives show at the top dose activity change, negative = inhibition, actives largely listed as inhibitors; Luciferin 4-monooxygenase (Photuris pensylvanica), Q27757; also: nearly all actives have a fitted effect of over 60% in size
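Compounds were added to a substrate mix at pH 7.2 (50 mM imidazole, 10 uM ATP, within the enzyme's linear range), followed by Kinase-Glo detection reagent; luminescence was measured after 8 minutes at ambient temperature.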
An asterisk follows results filed as active; [ ] = another dose, or the depositor's remark. Calls follow the shape of the dose curve; as a rule, active = well fitted curve in the direction sought with a large enough effect; inconclusive = small, poorly fitted or top-dose-only effect, or another doubt; inactive = no such curve, though single readings can be large; an effect the other way counts as inactive or inconclusive. % is scaled to controls: 0 for no effect and ±100 for the full control effect; potency is read from the fitted curve at half-maximal effect.

Cc1ccc(C)c(N2CN(Cc3cccnc3)CNC2=S)c1 was read as RORg inh -27%, VP16 counter -8% and Luc counter 1%.
For Cc1ccc(C2(c3noc(CN(C)Cc4cnn(C)c4)n3)CCCC2)cc1 the results were RORg inh -5%, VP16 counter -6% and Luc counter -2%.
Screening O=C1/C(=C/c2ccc(F)cc2)SC(=S)N1Nc1ncc(C(F)(F)F)cc1Cl returned RORg inh -1%, VP16 counter -7% and Luc counter 0%.
CCN(CC)S(=O)(=O)c1cccc(-c2n[nH]c(=S)n2C)c1 was read as RORg inh inconclusive, VP16 counter -4%[10 µM] and Luc counter -1%.
O=C(N/N=C/c1cc(Br)cs1)c1ccc2c(c1)OCCO2 was read as RORg inh 11µM* and VP16 counter inconclusive.
`Cn1cccc1/C=N/n1c(-c2ccc(Cl)cc2Cl)n[nH]c1=S` gave RORg inh 2.8µM*, VP16 counter inconclusive and Luc counter 2%.
For O=C(N/N=C/c1ccccc1O)c1ccncc1 the results were RORg inh 3.2µM* and VP16 counter 2.8µM*.
Screening Cc1ccc(C(=O)NC2CCS(=O)(=O)C2)cc1S(=O)(=O)N1CCCC1 (stereo unspecified) returned RORg inh -25% and VP16 counter -2%.
Cc1ccc(N=Nc2ccc(O)cc2)c(Br)c1 was read as RORg inh 2.8µM* and VP16 counter inconclusive.
`CC(C)c1cc(C(=O)N2CCCC(N3CCN(c4ccc(F)cc4)CC3)C2)n(C)n1` (stereo unspecified) gave RORg inh 19% and VP16 counter 4%.
Nc1ccc(C(=O)N/N=C/c2c[nH]c3ccccc23)cc1 was read as RORg inh 8% and VP16 counter -6%.
O=C(NCc1ccc(Cl)cc1)c1cccnc1 was read as RORg inh 1%, VP16 counter -3% and Luc counter 2%.
Cc1ccc(-n2c(-c3cccc(C)c3)n[nH]c2=S)cc1 was read as RORg inh 3.2µM*, VP16 counter 7.1µM* and Luc counter 0%.
For CCCCCC[C@@H](O)C/C=C\CCCCCCCC(=O)O the results were RORg inh -14%, VP16 counter -4% and Luc counter -2%.
For COc1ccc(-n2nnc3c(=O)n(CC(=O)Nc4ccc5c(c4)OCCO5)cnc32)cc1OC the results were RORg inh -42% and VP16 counter -26%.
Cc1ccccc1NC(=S)NC(=O)c1cc(-c2ccccc2)nc2ccccc12 was read as RORg inh 1.8µM*, VP16 counter 4µM* and Luc counter 7%.
`O=C1NC(=Nc2ccccc2)SC1Cc1cccc(Cl)c1Cl` (stereo unspecified) gave RORg inh inconclusive, VP16 counter inconclusive and Luc counter 1%.
Screening CC(NC(=O)CSc1ncnc2nc[nH]c12)c1ccccc1 (stereo unspecified) returned RORg inh 21%, VP16 counter -5% and Luc counter 1%.
For CCN(C#N)c1nc(N(C)C)nc(N(C)C)n1 the results were RORg inh 7%, VP16 counter 16% and Luc counter 3%.
Screening CCc1nn(CC(=O)N(C)C2CCCCC2)c(=O)c2cc3cc(C)ccc3n12 returned RORg inh -1% and VP16 counter 3%.
Screening O=C1c2ccccc2-c2nnc(-c3ccc(F)cc3)cc21 returned RORg inh 3%, VP16 counter -6% and Luc counter 5µM*.
Screening Cc1ccc(NC(=S)N(CCN(C)C)C(C)c2ccco2)cc1Cl (stereo unspecified) returned RORg inh 13µM* and VP16 counter inconclusive.
`CCc1cc2c(=O)n(Cc3ccco3)c(SCC(=O)NC3CCS(=O)(=O)C3)nc2s1` (stereo unspecified) gave RORg inh 40%, VP16 counter inconclusive and Luc counter -2%.
Screening COc1ccc(CC(=O)NCCc2ccc(Cl)cc2Cl)cc1 returned RORg inh 40%, VP16 counter 0% and Luc counter 0%.
O=c1cc(CN2CCN(C/C=C/c3ccccc3)CC2)c2cc(O)c(-c3ccccc3)cc2o1 was read as RORg inh 8%, VP16 counter -24% and Luc counter 1%.
`CCC(NC(=O)c1ccccc1NC(=O)c1ccccc1)C(=O)OC` (stereo unspecified) gave RORg inh inconclusive, VP16 counter 6.3µM* and Luc counter -1%.
CCOC(=O)N1CCN(C(=S)NC(=O)c2ccc(F)c(F)c2)CC1 was read as RORg inh 0.63µM*, VP16 counter 1µM* and Luc counter -1%.
Screening Cc1ccc(C)c(NC(=S)N2CCN(c3ccccn3)CC2)c1 returned RORg inh 13µM* and VP16 counter inconclusive.
Screening COc1cccc2cc(-c3n[nH]c(=S)n3C)oc12 returned RORg inh 3.5µM*, VP16 counter -19%[10 µM] and Luc counter 10%.
`O=C(N=C1SC2CS(=O)(=O)CC2N1c1ccc(F)cc1)C1CC1` (stereo unspecified) gave RORg inh 2% and VP16 counter -3%.
Screening O=C(C1CCCN(Cc2nc(-c3cccs3)no2)C1)N1CCOCC1 (stereo unspecified) returned RORg inh -2%, VP16 counter 3% and Luc counter 0%.
For COc1ccccc1Cn1c(=O)c2ccccc2n2c(SCc3csc(C)n3)nnc12 the results were RORg inh 20%, VP16 counter -1% and Luc counter -1%.
Nc1nc(Nc2cccc3ccccc23)nc(C2CCCC2=O)n1 (stereo unspecified) was read as RORg inh -7%, VP16 counter -7% and Luc counter 14%.
For COc1ccccc1CNC(=O)CSc1nnc2c(n1)[nH]c1ccc(F)cc12 the results were RORg inh -25% and VP16 counter 0%.
CSCC[C@H](NC(=O)c1ccco1)c1nnc2ccccn12 was read as RORg inh -6% and VP16 counter -15%.
O=C(NN(c1ccccc1)c1ccccc1)c1ccc([N+](=O)[O-])o1 was read as RORg inh inconclusive, VP16 counter 7% and Luc counter 2%.
For CCOC(=O)c1sc(NC(=O)c2cc3c(s2)CCC(C)C3)nc1C (stereo unspecified) the results were RORg inh 0.25µM*, VP16 counter 0% and Luc counter -2%.
`NC(=O)N1CC(O)CC1C(=O)Nc1ccc(Cl)c(Cl)c1` (stereo unspecified) gave RORg inh 0%, VP16 counter -4% and Luc counter -1%.
`CN(N)C(=S)Nc1ccc(Cl)cc1` gave RORg inh -35%, VP16 counter 19% and Luc counter 2%.
`Cc1nc2cnc(N3CCOCC3)nc2n(C2CC2)c1=O` gave RORg inh -21% and VP16 counter inconclusive.
